This is part of a sample that, as a whole, favours compounds with a hit. Of some 83,000 tested, about 20% had one in any assay.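 Values shown are percent growth following 48 h exposure of cells in 96-well plates to a single concentration of compound; below 10 was considered active.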 Activity calls are given as the source filed them.
Legend:
Experiment in all cases: NCI-60 one-dose screen, 48 h (100 = growth as untreated, 0 = no growth, -100 = all killed)
SR leukemia = conditions: 10 µM unless noted
OVCAR-8 ovarian = conditions: 10 µM unless noted
OVCAR-5 ovarian = conditions: 10 µM unless noted
OVCAR-4 ovarian = conditions: 10 µM unless noted
SK-OV-3 ovarian = conditions: 10 µM unless noted
IGROV1 ovarian = conditions: 10 µM unless noted
OVCAR-3 ovarian = conditions: 10 µM unless noted
HS 578T breast = conditions: 10 µM
NCI/ADR-RES ovarian = conditions: 10 µM unless noted
T-47D breast = conditions: 10 µM unless noted
BT-549 breast = conditions: 10 µM unless noted
MDA-MB-435 melanoma = conditions: 10 µM unless noted
SW-620 colon = conditions: 10 µM unless noted
MCF7 breast = conditions: 10 µM unless noted
HCT-116 colon = conditions: 10 µM unless noted
HCC-2998 colon = conditions: 10 µM
KM12 colon = conditions: 10 µM unless noted
RPMI-8226 leukemia = conditions: 10 µM unless noted

Measured: growth

CCN(CC)CCNc1ccc(N=Nc2cnc3ccccc3c2)c2ccccc12
active: SR leukemia -53.1% | OVCAR-8 ovarian -90.1% | OVCAR-5 ovarian -86.6% | OVCAR-4 ovarian -25.3% | SK-OV-3 ovarian -77.2% | IGROV1 ovarian -92.8% | OVCAR-3 ovarian -73.2% | HS 578T breast -73.9% | NCI/ADR-RES ovarian -40% | T-47D breast -38.8% | MDA-MB-435 melanoma -33.2% | SW-620 colon -84.4% | MCF7 breast -79.2% | HCT-116 colon -94.8% | HCC-2998 colon -95.4% | KM12 colon -87.3%
inactive: BT-549 breast 27.5%

CC(C)(O)CC(=O)NCCn1ccc2ncnc(Nc3ccc(Oc4cccc(C(F)(F)F)c4)c(Cl)c3)c21
active: SR leukemia 3.05% | OVCAR-5 ovarian 3.46% | IGROV1 ovarian -42.6% | NCI/ADR-RES ovarian 9.15% | T-47D breast -18.8% | HCT-116 colon 0.422% | HCC-2998 colon -27.2% | KM12 colon 9.88%
inactive: RPMI-8226 leukemia 11% | OVCAR-4 ovarian 25.6% | OVCAR-3 ovarian 32.6% | BT-549 breast 17.5% | MDA-MB-435 melanoma 14.3% | SW-620 colon 14.1% | MCF7 breast 14.3%

CC(C)=CCc1cc2c(cc1O)C1=C(C(=O)C3=C(C1=O)S(=O)(=O)CCN3)C(C=C(C)C)O2 (stereo not drawn)
active: SR leukemia 2.02% | OVCAR-8 ovarian -5.83% | OVCAR-5 ovarian -72.4% | OVCAR-4 ovarian -98.2% | SK-OV-3 ovarian -3.23% | IGROV1 ovarian -30.6% | OVCAR-3 ovarian 0.0791% | T-47D breast -2.63% | BT-549 breast -73.6% | MDA-MB-435 melanoma -52.6% | SW-620 colon -18.9% | MCF7 breast -50.7% | HCT-116 colon -24.8% | HCC-2998 colon -66%
inactive: HS 578T breast 11.1% | NCI/ADR-RES ovarian 73.8% | KM12 colon 13.6%

COc1cc2cc(NCc3ccc(F)cc3)nc(C)c2cc1OC
active: HCT-116 colon 9.34%
inactive: SR leukemia 22.2% | OVCAR-8 ovarian 51% | OVCAR-5 ovarian 53.4% | OVCAR-4 ovarian 96.7% | SK-OV-3 ovarian 75.3% | IGROV1 ovarian 59.1% | OVCAR-3 ovarian 68.2% | HS 578T breast 75.8% | NCI/ADR-RES ovarian 44.4% | T-47D breast 53.2% | BT-549 breast 29% | MDA-MB-435 melanoma 24.6% | SW-620 colon 21.8% | MCF7 breast 68.6% | HCC-2998 colon 42.3% | KM12 colon 42.3%

CCn1cc(-c2ccnc3[nH]c(-c4cccc(CN(C)C)c4)cc23)c(-c2ccc(NC(=O)N(C)C)cc2)n1
active: SR leukemia -15.8% | RPMI-8226 leukemia 3% | SK-OV-3 ovarian -0.688% | SW-620 colon 2.66% | HCT-116 colon 8.47%
inactive: OVCAR-4 ovarian 41.1% | IGROV1 ovarian 26.3% | OVCAR-3 ovarian 48.1% | NCI/ADR-RES ovarian 72.4% | T-47D breast 58% | BT-549 breast 14.1% | MDA-MB-435 melanoma 51.3% | MCF7 breast 16.1% | HCC-2998 colon 60%

O=C(c1c(F)ccc(NS(=O)(=O)N2CC[C@@H](F)C2)c1F)c1c[nH]c2ncc(-c3cnc(C4CC4)nc3)cc12
active: T-47D breast 9.33%
inactive: SR leukemia 21.6% | RPMI-8226 leukemia 36.3% | OVCAR-5 ovarian 58.3% | OVCAR-4 ovarian 64.2% | IGROV1 ovarian 17% | OVCAR-3 ovarian 69.4% | BT-549 breast 61.6% | MDA-MB-435 melanoma 16.8% | SW-620 colon 66.6% | MCF7 breast 61.3% | HCT-116 colon 30.8% | KM12 colon 54.4%

CC1CCC(n2cnc3c(Cl)ncnc32)O1 (stereo not drawn)
inactive: SR leukemia 104% | OVCAR-8 ovarian 91.4% | OVCAR-5 ovarian 93.9% | OVCAR-4 ovarian 104% | SK-OV-3 ovarian 98.6% | IGROV1 ovarian 61.7% | OVCAR-3 ovarian 97.1% | HS 578T breast 88.1% | NCI/ADR-RES ovarian 101% | T-47D breast 91.1% | BT-549 breast 89.6% | MDA-MB-435 melanoma 99.6% | SW-620 colon 106% | MCF7 breast 90.1% | HCT-116 colon 89.3% | HCC-2998 colon 103% | KM12 colon 106%

Cc1nc(-c2cn3c(n2)-c2ccc(-c4cnn(C(C)(C)C(N)=O)c4)cc2OCC3)n(C(C)C)n1
inactive: SR leukemia 30.1% | RPMI-8226 leukemia 39.3% | OVCAR-5 ovarian 28.8% | OVCAR-4 ovarian 62.5% | OVCAR-3 ovarian 24.5% | NCI/ADR-RES ovarian 39.2% | BT-549 breast 14.9% | MDA-MB-435 melanoma 27.8% | SW-620 colon 44% | MCF7 breast 13.7% | HCT-116 colon 20.4% | KM12 colon 16.2%
active: SK-OV-3 ovarian -22.1% | IGROV1 ovarian -10.7% | T-47D breast -9.88%

COc1cc(OC)c(C(=O)/C=C/c2cc3c(cc2OCc2ccccc2)OC(C)(C)CC3)cc1CC=C(C)C
active: OVCAR-8 ovarian 1.96%
inactive: SR leukemia 11.6% | OVCAR-5 ovarian 64.7% | OVCAR-4 ovarian 44.7% | SK-OV-3 ovarian 78.6% | IGROV1 ovarian 66.5% | OVCAR-3 ovarian 19.2% | HS 578T breast 69.6% | NCI/ADR-RES ovarian 51.9% | T-47D breast 42.3% | BT-549 breast 27.2% | MDA-MB-435 melanoma 35.9% | SW-620 colon 25.5% | MCF7 breast 28.8% | HCT-116 colon 28.5% | KM12 colon 42.4%

Nc1nc(N)c2cc(CNc3ccc(C(=O)NC(CC(=O)O)C(=O)O)cc3)ccc2n1 (stereo not drawn)
inactive: SR leukemia 13.8% | OVCAR-5 ovarian 30.1% | OVCAR-4 ovarian 50.8% | SK-OV-3 ovarian 47.4% | IGROV1 ovarian 38.7% | OVCAR-3 ovarian 50.5% | NCI/ADR-RES ovarian 17.3% | T-47D breast 62.3% | BT-549 breast 57.7% | MDA-MB-435 melanoma 37.8% | SW-620 colon 25.2% | MCF7 breast 17.3% | HCT-116 colon 22.4% | KM12 colon 33.8%
active: OVCAR-8 ovarian -13.2% | HS 578T breast -20.2%

CCCC(=O)OCC1OC(n2cnc3c(=S)nc(N)[nH]c32)C(OC(=O)CCC)C1OC(=O)CCC (stereo not drawn)
inactive: OVCAR-5 ovarian 38.4% | OVCAR-4 ovarian 20.6% | IGROV1 ovarian 51% | HS 578T breast 29.9% | NCI/ADR-RES ovarian 40.2% | T-47D breast 33.4% | BT-549 breast 34.2% | MDA-MB-435 melanoma 36.3% | SW-620 colon 52% | MCF7 breast 17.8% | HCT-116 colon 24.7% | KM12 colon 41%
active: SR leukemia 6.99% | OVCAR-8 ovarian 6.16% | SK-OV-3 ovarian 5.91% | OVCAR-3 ovarian 6.47%

O=C(Nc1ccc(C(=O)Nc2ccc(C3=NCCCN3)cc2)cc1)Nc1ccc(C2=NCCCN2)cc1
inactive: SR leukemia 44.5% | OVCAR-8 ovarian 57.4% | OVCAR-4 ovarian 65.5% | SK-OV-3 ovarian 97.8% | IGROV1 ovarian 99.7% | OVCAR-3 ovarian 103% | HS 578T breast 91.3% | NCI/ADR-RES ovarian 86.5% | T-47D breast 45.2% | BT-549 breast 76.1% | MDA-MB-435 melanoma 103% | SW-620 colon 101% | MCF7 breast 70.8% | HCT-116 colon 63.9% | HCC-2998 colon 101% | KM12 colon 88.9%

CC(=Nc1ccccc1)C1=C(O)C(Cc2ccccc2)NC1=O (stereo not drawn)
active: SR leukemia -12% | IGROV1 ovarian 6.28% | OVCAR-3 ovarian -42.4% | MDA-MB-435 melanoma -27.3% | MCF7 breast 9.54% | HCT-116 colon 2.49% | HCC-2998 colon -20.6% | KM12 colon -46.3%
inactive: OVCAR-5 ovarian 18.9% | OVCAR-4 ovarian 39.6% | SK-OV-3 ovarian 16.8% | T-47D breast 67.6% | BT-549 breast 13.9% | SW-620 colon 19.3%

C[C@]12O[C@H](C[C@]1(O)CO)n1c3ccccc3c3c4c(c5c6ccccc6n2c5c31)CNC4=O
active: SR leukemia -14.4% | OVCAR-5 ovarian 4.92% | OVCAR-4 ovarian -23% | SK-OV-3 ovarian -46.3% | IGROV1 ovarian -26.3% | OVCAR-3 ovarian 0.931% | NCI/ADR-RES ovarian -38.1% | T-47D breast -24.4% | BT-549 breast -68.5% | MDA-MB-435 melanoma -80.1% | SW-620 colon 3.8% | MCF7 breast -55.2% | HCT-116 colon 0.7% | HCC-2998 colon -49.6% | KM12 colon -18.5%

From PubChem BioAssay (NCI)
